Measured values from paper PMC11006913.
Residue numbers refer to the chain shown, from its start.

Columns and labels:
Assay in all cases: PBM; 200 nM protein, PBS
Details in all cases: dsDNA, one strand shown
HOXB9 [1] = molecular target: HOXB9 (Homo sapiens, UniProt P17482 171-250, T197M)
HOXC9 [2] = molecular target: HOXC9 (Homo sapiens, UniProt P31274 178-260, K195R)
VENTX = molecular target: T1, VENTX (Homo sapiens, UniProt O95231 78-163)
T1 sequence: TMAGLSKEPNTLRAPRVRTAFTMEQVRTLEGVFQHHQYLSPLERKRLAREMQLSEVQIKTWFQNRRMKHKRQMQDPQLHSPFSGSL

HOXA7 [3] = molecular target: HOXA7 (Homo sapiens, UniProt P31268 116-202)
HOXA7 (Homo sapiens, UniProt P31268 116-202), sequence (P31268 116-202): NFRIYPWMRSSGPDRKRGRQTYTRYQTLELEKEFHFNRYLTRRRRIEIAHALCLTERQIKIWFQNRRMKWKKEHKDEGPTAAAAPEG

HOXC10 [4] = molecular target: HOXC10 (Homo sapiens, UniProt Q9NYD6 254-340)
HOXC10 (Homo sapiens, UniProt Q9NYD6 254-340), sequence (Q9NYD6 254-340): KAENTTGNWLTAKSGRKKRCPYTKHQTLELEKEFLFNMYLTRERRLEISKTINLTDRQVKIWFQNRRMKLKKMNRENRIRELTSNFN

PAX4 [5] = molecular target: T2, PAX4 (Homo sapiens, UniProt O43316 9-242, R200K)
T2 sequence: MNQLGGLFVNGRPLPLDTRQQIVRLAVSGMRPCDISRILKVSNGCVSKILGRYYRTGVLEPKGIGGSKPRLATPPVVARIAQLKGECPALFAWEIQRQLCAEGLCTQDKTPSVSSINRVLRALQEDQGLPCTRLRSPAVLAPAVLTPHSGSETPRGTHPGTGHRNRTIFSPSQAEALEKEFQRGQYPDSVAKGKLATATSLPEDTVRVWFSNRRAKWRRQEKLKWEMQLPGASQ

PAX4 [6] = molecular target: T3, PAX4 (Homo sapiens, UniProt O43316 9-242)
T3 sequence: T2 sequence with K192R

HOXB9 [7] = molecular target: HOXB9 (Homo sapiens, UniProt P17482 171-250)
HOXB9 (Homo sapiens, UniProt P17482 171-250), sequence (P17482 171-250): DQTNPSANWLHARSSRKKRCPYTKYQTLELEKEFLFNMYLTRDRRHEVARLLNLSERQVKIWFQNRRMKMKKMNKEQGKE

HOXC9 [8] = molecular target: HOXC9 (Homo sapiens, UniProt P31274 178-260)
HOXC9 (Homo sapiens, UniProt P31274 178-260), sequence (P31274 178-260): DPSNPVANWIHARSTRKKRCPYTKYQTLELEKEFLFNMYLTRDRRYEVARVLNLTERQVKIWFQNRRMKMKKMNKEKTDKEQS

HOXC9 [9] = molecular target: HOXC9 (Homo sapiens, UniProt P31274 178-260, R193K)
HOXC9 (Homo sapiens, UniProt P31274 178-260, R193K), sequence (P31274 178-260 R193K): as the sequence (P31274 178-260) above, with R16K counted along it

PAX4 [10] = molecular target: T4, PAX4 (Homo sapiens, UniProt O43316 9-242, F177V)
T4 sequence: T2 sequence with F169V, K192R

HOXC10 [11] = molecular target: HOXC10 (Homo sapiens, UniProt Q9NYD6 254-340, K271E)
HOXC10 (Homo sapiens, UniProt Q9NYD6 254-340, K271E), sequence (Q9NYD6 254-340 K271E): as the sequence (Q9NYD6 254-340) above, with K18E counted along it

PAX4 [12] = molecular target: T5, PAX4 (Homo sapiens, UniProt O43316 9-242, F177Y)
T5 sequence: T2 sequence with F169Y, K192R

VAX1 = VAX1 (Homo sapiens, UniProt Q5SQQ9 86-172)
VAX1, sequence (Q5SQQ9 86-172): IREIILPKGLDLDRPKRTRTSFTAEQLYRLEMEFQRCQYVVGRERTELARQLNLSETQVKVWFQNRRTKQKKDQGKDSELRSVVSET

HOXB9 [13] = molecular target: HOXB9 (Homo sapiens, UniProt P17482 171-250, R186Q)
HOXB9 (Homo sapiens, UniProt P17482 171-250, R186Q), sequence (P17482 171-250 R186Q): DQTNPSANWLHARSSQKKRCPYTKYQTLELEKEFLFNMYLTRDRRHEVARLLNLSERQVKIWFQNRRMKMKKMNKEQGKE

HOXC9 [14] = molecular target: HOXC9 (Homo sapiens, UniProt P31274 178-260, R222W)
HOXC9 (Homo sapiens, UniProt P31274 178-260, R222W), sequence (P31274 178-260 R222W): as the sequence (P31274 178-260) above, with R45W counted along it

PAX4 [15] = molecular target: T6, PAX4 (Homo sapiens, UniProt O43316 9-242, R227W)
T6 sequence: T2 sequence with K192R, R219W

HOXA2 [16] = molecular target: HOXA2 (Homo sapiens, UniProt O43364 129-215, Y150S)
HOXA2 (Homo sapiens, UniProt O43364 129-215, Y150S), sequence (O43364 129-215 Y150S): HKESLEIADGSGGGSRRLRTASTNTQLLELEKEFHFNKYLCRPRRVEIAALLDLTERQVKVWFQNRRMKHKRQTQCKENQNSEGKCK

HOXA7 [17] = molecular target: HOXA7 (Homo sapiens, UniProt P31268 116-202, W177C)
HOXA7 (Homo sapiens, UniProt P31268 116-202, W177C), sequence (P31268 116-202 W177C): as the sequence (P31268 116-202) above, with W62C counted along it

HOXA2 [18] = molecular target: HOXA2 (Homo sapiens, UniProt O43364 129-215)
HOXA2 (Homo sapiens, UniProt O43364 129-215), sequence (O43364 129-215): as the sequence (O43364 129-215 Y150S) above, with S22Y counted along it

HOXB9 (Homo sapiens, UniProt P17482 171-250, T197M), sequence (P17482 171-250 T197M): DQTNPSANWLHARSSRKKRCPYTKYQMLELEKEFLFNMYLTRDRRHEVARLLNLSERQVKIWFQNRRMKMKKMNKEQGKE
HOXC9 (Homo sapiens, UniProt P31274 178-260, K195R), sequence (P31274 178-260 K195R): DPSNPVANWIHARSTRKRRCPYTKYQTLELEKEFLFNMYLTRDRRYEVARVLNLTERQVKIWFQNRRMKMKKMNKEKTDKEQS

Row | Sequence | binding signal (HOXB9 [1]) | binding signal (HOXC9 [2]) | binding signal (VENTX) | binding signal (HOXA7 [3]) | binding signal (HOXC10 [4]) | binding signal (PAX4 [5]) | binding signal (PAX4 [6]) | binding signal (HOXB9 [7]) | binding signal (HOXC9 [8]) | binding signal (HOXC9 [9]) | binding signal (PAX4 [10]) | binding signal (HOXC10 [11]) | binding signal (PAX4 [12]) | binding signal (VAX1) | binding signal (HOXB9 [13]) | binding signal (HOXC9 [14]) | binding signal (PAX4 [15]) | binding signal (HOXA2 [16]) | binding signal (HOXA7 [17]) | binding signal (HOXA2 [18])
1 | CGTAATTA | 10.2 upbm affinity estimate (log intensity, higher = more binding, comparable within an allelic series) | 12.7 upbm affinity estimate (log intensity, higher = more binding, comparable within an allelic series) | 12.7 upbm affinity estimate (log intensity, higher = more binding, comparable within an allelic series) | 12 upbm affinity estimate (log intensity, higher = more binding, comparable within an allelic series) | 12.3 upbm affinity estimate (log intensity, higher = more binding, comparable within an allelic series) | 11.9 upbm affinity estimate (log intensity, higher = more binding, comparable within an allelic series) | 12.4 upbm affinity estimate (log intensity, higher = more binding, comparable within an allelic series) | 11.9 upbm affinity estimate (log intensity, higher = more binding, comparable within an allelic series) | 12.8 upbm affinity estimate (log intensity, higher = more binding, comparable within an allelic series) | 12.7 upbm affinity estimate (log intensity, higher = more binding, comparable within an allelic series) | 10.7 upbm affinity estimate (log intensity, higher = more binding, comparable within an allelic series) | 12.3 upbm affinity estimate (log intensity, higher = more binding, comparable within an allelic series) | 11.1 upbm affinity estimate (log intensity, higher = more binding, comparable within an allelic series) | 13.6 upbm affinity estimate (log intensity, higher = more binding, comparable within an allelic series) | 11.7 upbm affinity estimate (log intensity, higher = more binding, comparable within an allelic series) | 10.9 upbm affinity estimate (log intensity, higher = more binding, comparable within an allelic series) | 11.1 upbm affinity estimate (log intensity, higher = more binding, comparable within an allelic series) | 11 upbm affinity estimate (log intensity, higher = more binding, comparable within an allelic series) | 8.91 upbm affinity estimate (log intensity, higher = more binding, comparable within an allelic series) | 13.2 upbm affinity estimate (log intensity, higher = more binding, comparable within an allelic series)
2 | GCTAATTA | 10.2 upbm affinity estimate (log intensity, higher = more binding, comparable within an allelic series) | 12.5 upbm affinity estimate (log intensity, higher = more binding, comparable within an allelic series) | 13.5 upbm affinity estimate (log intensity, higher = more binding, comparable within an allelic series) | 12.1 upbm affinity estimate (log intensity, higher = more binding, comparable within an allelic series) | – | 12.3 upbm affinity estimate (log intensity, higher = more binding, comparable within an allelic series) | 12.9 upbm affinity estimate (log intensity, higher = more binding, comparable within an allelic series) | 11.8 upbm affinity estimate (log intensity, higher = more binding, comparable within an allelic series) | 12.6 upbm affinity estimate (log intensity, higher = more binding, comparable within an allelic series) | 12.5 upbm affinity estimate (log intensity, higher = more binding, comparable within an allelic series) | 10.9 upbm affinity estimate (log intensity, higher = more binding, comparable within an allelic series) | 12.1 upbm affinity estimate (log intensity, higher = more binding, comparable within an allelic series) | 11.4 upbm affinity estimate (log intensity, higher = more binding, comparable within an allelic series) | 14 upbm affinity estimate (log intensity, higher = more binding, comparable within an allelic series) | 11.5 upbm affinity estimate (log intensity, higher = more binding, comparable within an allelic series) | 10.9 upbm affinity estimate (log intensity, higher = more binding, comparable within an allelic series) | 11.4 upbm affinity estimate (log intensity, higher = more binding, comparable within an allelic series) | 10.8 upbm affinity estimate (log intensity, higher = more binding, comparable within an allelic series) | 8.89 upbm affinity estimate (log intensity, higher = more binding, comparable within an allelic series) | 13.4 upbm affinity estimate (log intensity, higher = more binding, comparable within an allelic series)
3 | CTTAATTA | 10.2 upbm affinity estimate (log intensity, higher = more binding, comparable within an allelic series) | 12.7 upbm affinity estimate (log intensity, higher = more binding, comparable within an allelic series) | 12.9 upbm affinity estimate (log intensity, higher = more binding, comparable within an allelic series) | 12.1 upbm affinity estimate (log intensity, higher = more binding, comparable within an allelic series) | 12.2 upbm affinity estimate (log intensity, higher = more binding, comparable within an allelic series) | 12.1 upbm affinity estimate (log intensity, higher = more binding, comparable within an allelic series) | 12.7 upbm affinity estimate (log intensity, higher = more binding, comparable within an allelic series) | 11.8 upbm affinity estimate (log intensity, higher = more binding, comparable within an allelic series) | 12.6 upbm affinity estimate (log intensity, higher = more binding, comparable within an allelic series) | 12.6 upbm affinity estimate (log intensity, higher = more binding, comparable within an allelic series) | 11 upbm affinity estimate (log intensity, higher = more binding, comparable within an allelic series) | 12.2 upbm affinity estimate (log intensity, higher = more binding, comparable within an allelic series) | 11.5 upbm affinity estimate (log intensity, higher = more binding, comparable within an allelic series) | 13.8 upbm affinity estimate (log intensity, higher = more binding, comparable within an allelic series) | 11.5 upbm affinity estimate (log intensity, higher = more binding, comparable within an allelic series) | 11.1 upbm affinity estimate (log intensity, higher = more binding, comparable within an allelic series) | 11.3 upbm affinity estimate (log intensity, higher = more binding, comparable within an allelic series) | 11 upbm affinity estimate (log intensity, higher = more binding, comparable within an allelic series) | 8.96 upbm affinity estimate (log intensity, higher = more binding, comparable within an allelic series) | 13.1 upbm affinity estimate (log intensity, higher = more binding, comparable within an allelic series)
4 | GGTAATTA | 10.6 upbm affinity estimate (log intensity, higher = more binding, comparable within an allelic series) | 13.2 upbm affinity estimate (log intensity, higher = more binding, comparable within an allelic series) | 13.2 upbm affinity estimate (log intensity, higher = more binding, comparable within an allelic series) | 12.6 upbm affinity estimate (log intensity, higher = more binding, comparable within an allelic series) | 12.5 upbm affinity estimate (log intensity, higher = more binding, comparable within an allelic series) | 12 upbm affinity estimate (log intensity, higher = more binding, comparable within an allelic series) | 12.5 upbm affinity estimate (log intensity, higher = more binding, comparable within an allelic series) | 12.3 upbm affinity estimate (log intensity, higher = more binding, comparable within an allelic series) | 13.1 upbm affinity estimate (log intensity, higher = more binding, comparable within an allelic series) | 13.1 upbm affinity estimate (log intensity, higher = more binding, comparable within an allelic series) | 10.7 upbm affinity estimate (log intensity, higher = more binding, comparable within an allelic series) | 12.7 upbm affinity estimate (log intensity, higher = more binding, comparable within an allelic series) | 11.1 upbm affinity estimate (log intensity, higher = more binding, comparable within an allelic series) | 14.1 upbm affinity estimate (log intensity, higher = more binding, comparable within an allelic series) | 12.2 upbm affinity estimate (log intensity, higher = more binding, comparable within an allelic series) | 11 upbm affinity estimate (log intensity, higher = more binding, comparable within an allelic series) | 11.1 upbm affinity estimate (log intensity, higher = more binding, comparable within an allelic series) | 11 upbm affinity estimate (log intensity, higher = more binding, comparable within an allelic series) | 9.03 upbm affinity estimate (log intensity, higher = more binding, comparable within an allelic series) | 13.4 upbm affinity estimate (log intensity, higher = more binding, comparable within an allelic series)
5 | TTAATTAA | 10.4 upbm affinity estimate (log intensity, higher = more binding, comparable within an allelic series) | 12.9 upbm affinity estimate (log intensity, higher = more binding, comparable within an allelic series) | 12.8 upbm affinity estimate (log intensity, higher = more binding, comparable within an allelic series) | 12.2 upbm affinity estimate (log intensity, higher = more binding, comparable within an allelic series) | 12.4 upbm affinity estimate (log intensity, higher = more binding, comparable within an allelic series) | 12.1 upbm affinity estimate (log intensity, higher = more binding, comparable within an allelic series) | 12.6 upbm affinity estimate (log intensity, higher = more binding, comparable within an allelic series) | 12.3 upbm affinity estimate (log intensity, higher = more binding, comparable within an allelic series) | 12.8 upbm affinity estimate (log intensity, higher = more binding, comparable within an allelic series) | 12.7 upbm affinity estimate (log intensity, higher = more binding, comparable within an allelic series) | 11.2 upbm affinity estimate (log intensity, higher = more binding, comparable within an allelic series) | 12.3 upbm affinity estimate (log intensity, higher = more binding, comparable within an allelic series) | 11.6 upbm affinity estimate (log intensity, higher = more binding, comparable within an allelic series) | 13.6 upbm affinity estimate (log intensity, higher = more binding, comparable within an allelic series) | 12 upbm affinity estimate (log intensity, higher = more binding, comparable within an allelic series) | 11.5 upbm affinity estimate (log intensity, higher = more binding, comparable within an allelic series) | 11.4 upbm affinity estimate (log intensity, higher = more binding, comparable within an allelic series) | 10.8 upbm affinity estimate (log intensity, higher = more binding, comparable within an allelic series) | 8.85 upbm affinity estimate (log intensity, higher = more binding, comparable within an allelic series) | 13.1 upbm affinity estimate (log intensity, higher = more binding, comparable within an allelic series)
6 | TAATTAAA | 10.3 upbm affinity estimate (log intensity, higher = more binding, comparable within an allelic series) | 13.1 upbm affinity estimate (log intensity, higher = more binding, comparable within an allelic series) | 12.5 upbm affinity estimate (log intensity, higher = more binding, comparable within an allelic series) | 11.9 upbm affinity estimate (log intensity, higher = more binding, comparable within an allelic series) | 12.7 upbm affinity estimate (log intensity, higher = more binding, comparable within an allelic series) | 12 upbm affinity estimate (log intensity, higher = more binding, comparable within an allelic series) | 12.5 upbm affinity estimate (log intensity, higher = more binding, comparable within an allelic series) | 12.4 upbm affinity estimate (log intensity, higher = more binding, comparable within an allelic series) | 13 upbm affinity estimate (log intensity, higher = more binding, comparable within an allelic series) | 13 upbm affinity estimate (log intensity, higher = more binding, comparable within an allelic series) | 11 upbm affinity estimate (log intensity, higher = more binding, comparable within an allelic series) | 12.7 upbm affinity estimate (log intensity, higher = more binding, comparable within an allelic series) | 11.3 upbm affinity estimate (log intensity, higher = more binding, comparable within an allelic series) | 13.3 upbm affinity estimate (log intensity, higher = more binding, comparable within an allelic series) | 12.1 upbm affinity estimate (log intensity, higher = more binding, comparable within an allelic series) | 11.5 upbm affinity estimate (log intensity, higher = more binding, comparable within an allelic series) | 11.2 upbm affinity estimate (log intensity, higher = more binding, comparable within an allelic series) | 10.9 upbm affinity estimate (log intensity, higher = more binding, comparable within an allelic series) | 8.8 upbm affinity estimate (log intensity, higher = more binding, comparable within an allelic series) | 12.9 upbm affinity estimate (log intensity, higher = more binding, comparable within an allelic series)
